# HT1080NT lethal: kills 2HG-producing HT-1080-NT fibrosarcoma cells | HT-1080-NT fibrosarcoma viability, CellTiter-Glo ATP luminescence, 48 h | Potency, µM (series often up to 46.1 µM), inactives show top-dose activity, negative = less viability, hits mostly cytotoxic | 360,000 tested, 1.6% active | AID 686970;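 note: NT is the 2HG producing partner of a matched IDH1 knockdown line; 0% = DMSO-treated cells and -100% = media-only wells without cells; nearly all actives have a fitted effect of over 55% in size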
#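 Viability by CellTiter-Glo luminescence after 48 h compound exposure at 37C of HT-1080-NT cells (750/well, RPMI, 5% FBS). % activity scaled between DMSO wells and medium-only wells, then curve-fitted and categorized by curve class.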
# MCF10A rereplic: inducers of DNA re-replication in MCF 10A breast cells | MCF 10A DNA re-replication, Hoechst nuclear intensity, 48 h | Potency, µM (doses to about 46.1 µM), for inactives: at the highest dose activity, positive = re-replication, hits mostly activators | 350,000 tested, 2.9% active; note: % of control where 0% means no effect; nearly all actives have a fitted effect of over 50% in size
# KB-3-1 cytotox: kills parental KB-3-1 adenocarcinoma cells; KB-3-1 viability, CellTiter-Glo ATP luminescence, 72 h; Potency, µM (doses to about 46.1 µM), usual class: cytotoxic; 400,000 tested, 1.4% active; note: % is set by controls: 0 for no effect and ±100 for the full control effect; nearly all actives have a fitted effect of over 60% in size
#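 KB-3-1 cells, DMEM (no phenol red) + 10% FBS; compound by pin transfer, 72 h, 37 °C. Readout: CellTiter-Glo luminescence after 10 min. Data normalized, curve-fitted.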
# HT1080 IDH1KD tx: HT-1080 IDH1 knockdown cell toxicity (counter line) | HT-1080 IDH1 knockdown viability, ATP luminescence, 48 h | Potency, µM (highest dose often 46.1 µM), for inactives: at the highest dose activity, negative = toxicity, most hits filed as cytotoxic | 360,000 tested, 2% active;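 note: 0% = DMSO wells and -100% = cell-free medium wells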
#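 Using the IDH1-knockdown HT-1080 line run in the same batch and compound series as the NT line, viability after 48 h at 37 °C was determined by CellTiter-Glo luminescence and expressed as % activity.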
# SW480 rerep: induces DNA re-replication in SW480 colon adenocarcinoma cells | Potency, µM (top dose mostly 46.1 µM), for inactives: at the top dose re-replication activation, hits mostly activators | 340,000 tested, 1.8% active | AID 624297 | SW480 DNA re-replication, Hoechst DNA content imaging, 48 h; note: % of control where 0% means no effect; nearly all actives have a fitted effect of over 55% in size
#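 Image-based DNA-content assay: after two days of treatment, nuclei were labelled with the DNA dye Hoechst and imaged, and hits were compounds raising the count of nuclei showing high fluorescence intensity.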
# KB-V1 cytotox: kills drug-selected multidrug resistant KB-V1 cells | KB-V1 MDR cells viability, CellTiter-Glo, 72 h | Potency, µM (series often up to 46.1 µM), hits mostly cytotoxic | 400,000 tested, 3.4% active; note: % is set by controls: 0 for no effect and ±100 for the full control effect; nearly all actives have a fitted effect of over 60% in size
#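 KB-V1 cells (P-gp-expressing MDR subline of KB-3-1) in phenol-red-free DMEM with 10% FBS were exposed to library compounds over a concentration series for 72 h at 37 degrees C. Viability read by CellTiter-Glo luminescence; concentration-effect curves fitted after normalization.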
# * = called active by the depositor; i = inactive; ? = inconclusive; . = no result given; [ ] = another dose, or the depositor's remark. This is a sample that favours compounds with a hit; in the whole collection about 7.9% have one here. Calls come from the whole dose curve; as a rule, active = well fitted curve in the direction sought with a large enough effect; inconclusive = small, poorly fitted or top-dose-only effect, or another doubt; inactive = no such curve, though single readings can be large; an effect the other way counts as inactive or inconclusive. Potency is the fitted concentration of half-maximal effect.
SMILES,HT1080NT lethal,MCF10A rereplic,KB-3-1 cytotox,HT1080 IDH1KD tx,SW480 rerep,KB-V1 cytotox
C=C1c2nc3ccccc3n2C=C(c2ccc(C)cc2)N1c1ccccc1,21µM*,4.6µM*,16µM*,18µM*,?,?
CCO[C@@H]1c2c(ccc3ccc(=O)oc23)OC(C)(C)[C@@H]1O,-1%,-10%,i,3%,2%,i
CC(=O)Nc1ccc(/C=C(\C#N)C(=O)NC2CCCCC2C)cc1 (centres undefined),-4%,?,i,-12%,3%,?
COc1ccccc1NC(=O)Cn1c(SCC(=O)NCc2ccccc2)nc2ccccc21,.,.,i,.,.,i
COc1ccccc1C(c1nnnn1CCc1ccccc1)N1CCN(c2ccccc2)CC1 (centres undefined),11%,6%,i,9%,1%,i
OC(CON=C1c2ccccc2-c2ccccc21)CN1CCNCC1 (centres undefined),21µM*,?,?,23µM*,15%,i
COc1ccc2nc(NC(=S)N(C)C)sc2c1,-2%,11%,21µM*,-20%,-9%,3.3µM*
C#CCNC(=O)C[C@@H]1C[C@@]2(C(=O)OCC)CCCC=C2N(Cc2cccc3ccccc23)C1=O,?,.,i,-13%,.,?
COC(=O)[C@@]12C[C@@H](CC(=O)N3CCN(C(=O)C4CC4)CC3)C(=O)N(Cc3cccc4ccccc34)C1=CCC(C)(C)C2,?,.,i,?,.,?
Cc1cc(N/N=C/c2ccc(F)cc2)nc(NCc2ccccc2)n1,18µM*,?,?,16µM*,-1%,?
O=C(CSC(=S)N1CCSCC1)c1ccc(Cl)cc1,10%,?,8.2µM*,-3%,2%,9.2µM*
COc1ccc(-c2nn(-c3ccccc3)cc2/C=C/C(=O)N2CCN(c3ccccn3)CC2)cc1,2%,12%,i,-5%,4%,15µM*
C[C@H](CO)N1C[C@H](C)[C@@H](CN(C)C(=O)Nc2ccc(C(F)(F)F)cc2)Oc2c(NC(=O)CCC(F)(F)F)cccc2C1=O,-14%,-43%,i,-7%,-10%,i
CCCCCn1c(CNC(=O)c2cccs2)nc2ccccc21,13µM*,28%,i,8%[9.24 µM],6%,i
Cc1cc(C)cc(NC(=O)CCc2nnc3n(C)c(=O)c4sccc4n23)c1,.,.,i,.,.,i
COc1cccc(NC(=O)C(Sc2nnc3ccccn23)c2ccccc2)c1 (centres undefined),3%,?,i,1%,-3%,21µM*
O=S(=O)(c1ccccc1)c1nc(-c2ccccc2Cl)oc1NCCCN1CCOCC1,-16%,?,i,-33%,?,i
CN(C)c1nc(N)nc(CSc2nnnn2-c2ccccc2)n1,11%,22%,i,4%,-14%,i
O=C1/C(=C/c2ccccc2)Oc2cc(OC(=O)N3CCOCC3)ccc21,11%,10%,i,11%,-5%,21µM*
CCn1ccc2cc(S(=O)(=O)N3CCC(C(=O)NCc4ccc(OC(C)C)cc4)CC3)ccc21,.,.,i,.,.,i
CCOC(=O)COc1ccc(S(=O)(=O)Nc2cccc(SC)c2)cc1,10µM*,6%,i,?,-1%,i
Cc1nnc(-c2cccc(Br)c2)c2cn(-c3ccccc3Cl)nc12,4%,14%,?,-1%,-14%,?
CCCn1c(SCC(=O)N2c3ccccc3CC2C)n[nH]c1=O (centres undefined),-5%,-1%,i,-5%,1%,i
CCOc1ccc2oc(C(=O)O)c(C)c2c1,13%,-1%,i,0%,4%,i
CCOc1ccc(Nc2nc(N)nc(CCl)n2)cc1,0.82µM*,?,13µM*,?,?,i
SMILES,HT1080NT lethal,MCF10A rereplic,KB-3-1 cytotox,HT1080 IDH1KD tx,SW480 rerep,KB-V1 cytotox
CCCOc1ccc(F)cc1-c1cc(C(=O)NCc2cc(OC)cc(OC)c2)[nH]n1,-23%,.,i,-26%,.,i
Cc1cccc(N2CCN(CCCNC(=O)c3ccc(NC(=O)C4=CSCCO4)cc3)CC2C)c1 (centres undefined),?,?,i,21µM*,?,i
O=C(CSc1nnc(CN2CCOCC2)n1-c1ccc(Cl)cc1)Nc1ccc2c(c1)OCO2,-24%,1%,i,-1%,2%,10µM*
CCCCn1nc(NC(=O)c2cccs2)c2cc3cc(OC)ccc3nc21,?,?,i,?,12µM*,?
COc1ccc(S(=O)(=O)N2CCN(CC(=O)c3ccc(O)c(O)c3)CC2)cc1,0%,18%,i,-17%,-17%,i
O=C(NCC1CC1)c1cc2c(c(-c3cccc(-c4ccccc4F)c3)n1)[C@H](CCO)N(C(=O)CC1CC1)C2,23µM*,.,?,?,.,?
CCOc1ccc(Nc2c(S(=O)(=O)c3ccc(Cl)cc3)cnc3ccc(OC)cc23)cc1,.,.,i,.,.,i
CCOc1ccc(C(=O)NCCSc2c(C)[nH]c3ccccc23)cc1OCC,.,.,i,.,.,i
COC(=O)[C@@]12C[C@@H](CC(=O)NCC34CC5CC(CC(C5)C3)C4)C(=O)N(Cc3cccc4ccccc34)C1=CCC(C)(C)C2,-22%,.,?,-12%,.,i
Cc1c(C(=O)NCc2ccco2)sc2nc(-c3ccccc3)cn12,?,?,16µM*,?,?,i
CCOC(=O)N1CCN(C(=O)COc2ccc(S(=O)(=O)Nc3ccc(OCC)cc3)cc2)CC1,-5%,2%,21µM*,?,5%,i
CCC(=O)C1CCCN(C(=O)c2ccc3nc(-c4cccc(OC)c4)oc3c2)C1 (centres undefined),-18%,?,i,-10%,8%,i
COc1ccc(NC(=O)CSc2ccc(-c3ccco3)nn2)cc1OC,-10%,-16%,i,0%,-22%,?
Cc1ccc(N(CC(O)Cn2c3ccccc3c3ccccc32)S(C)(=O)=O)cc1 (centres undefined),?,16%,?,?,-5%,i
CC(C)(C)n1nnnc1C(c1ccc(Cl)cc1)N1CCCc2ccccc21 (centres undefined),4%,3%,i,10%,-4%,?
CCN1CCCc2cc(CN(CCN3CCOCC3)C(=O)Nc3ccc(C)c(C)c3)ccc21,-3%,?,i,-18%,4%,21µM*
CCCN1CCN(C(=O)c2ccc(Sc3ccc(C)cc3)c(NC(C)=O)c2)CC1,-13%,-10%,i,-20%,-9%,i
CCCCC(=O)OC1CCC2C3CCc4cc(O)ccc4C3CC[C@]12C (some centres undefined),.,19µM*,.,.,3%,.
CCOC(=O)N1CCN(c2ncc3c(n2)CC(c2ccc(Cl)cc2)CC3=O)CC1 (centres undefined),.,.,i,.,.,16µM*
CCOC(=O)c1c(NC(=O)C(NCCN(C)C)c2ccccc2)sc2c1CCCC2 (centres undefined),?,18µM*,?,18µM*,?,i
COc1ccc(CCNCC(O)COc2cccc(Br)c2)cc1 (centres undefined),?,?,i,?,?,i

# Screening results from PubChem BioAssay.
